{"source": "the supplement of paper PMC11732987", "about": "“Enantioselective OTUD7B fragment discovery through chemoproteomics screening and high-throughput optimisation” (Communications Chemistry, 2025)", "assay_in_all_cases": "log2 ratio of Biotin-Ahx-Ub-VS probe labelling (fragment/DMSO); higher = less target engagement (more negative = stronger competition), active = hit call of the paper (q ≤ 0.05, log2 ratio ≤ -1)", "settings_in_all_cases": "compound concentration: 200 uM; treatment time: 3 h", "key": {"OTUD6B": {"target": "T1, OTUD6B (UniProt Q8N6M0)", "T1 sequence (whole entry)": "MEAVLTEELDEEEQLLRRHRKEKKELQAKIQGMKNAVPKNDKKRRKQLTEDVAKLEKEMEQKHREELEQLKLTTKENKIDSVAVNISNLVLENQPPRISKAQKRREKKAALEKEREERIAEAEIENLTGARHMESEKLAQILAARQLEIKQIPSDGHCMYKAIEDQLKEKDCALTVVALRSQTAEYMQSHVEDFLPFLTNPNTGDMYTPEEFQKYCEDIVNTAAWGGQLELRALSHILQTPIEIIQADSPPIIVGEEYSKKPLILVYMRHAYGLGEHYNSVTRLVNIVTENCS", "how_it_was_run": "(§1)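 Labelling with Biotin-Ahx-Ub-VS (0.5 µM final, 1 h) followed a 3 h triplicate treatment of HEK293T lysate (495 µg per sample, Tris/CHAPS/IGEPAL buffer with protease inhibitors) with fragment at 200 µM or vehicle. Labelled DUBs were NeutrAvidin-enriched, digested with LysC and trypsin, and run by diaPASEF LC-MS/MS. The values, average log2 fragment/vehicle ratios by unpaired t-test, come from global-median-normalised Spectronaut label-free quantities. Proteins with ≥2 unique peptides were used.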"}, "OTUD7B": {"target": "T2, OTUD7B (UniProt Q6GQQ9)", "T2 sequence (whole entry)": "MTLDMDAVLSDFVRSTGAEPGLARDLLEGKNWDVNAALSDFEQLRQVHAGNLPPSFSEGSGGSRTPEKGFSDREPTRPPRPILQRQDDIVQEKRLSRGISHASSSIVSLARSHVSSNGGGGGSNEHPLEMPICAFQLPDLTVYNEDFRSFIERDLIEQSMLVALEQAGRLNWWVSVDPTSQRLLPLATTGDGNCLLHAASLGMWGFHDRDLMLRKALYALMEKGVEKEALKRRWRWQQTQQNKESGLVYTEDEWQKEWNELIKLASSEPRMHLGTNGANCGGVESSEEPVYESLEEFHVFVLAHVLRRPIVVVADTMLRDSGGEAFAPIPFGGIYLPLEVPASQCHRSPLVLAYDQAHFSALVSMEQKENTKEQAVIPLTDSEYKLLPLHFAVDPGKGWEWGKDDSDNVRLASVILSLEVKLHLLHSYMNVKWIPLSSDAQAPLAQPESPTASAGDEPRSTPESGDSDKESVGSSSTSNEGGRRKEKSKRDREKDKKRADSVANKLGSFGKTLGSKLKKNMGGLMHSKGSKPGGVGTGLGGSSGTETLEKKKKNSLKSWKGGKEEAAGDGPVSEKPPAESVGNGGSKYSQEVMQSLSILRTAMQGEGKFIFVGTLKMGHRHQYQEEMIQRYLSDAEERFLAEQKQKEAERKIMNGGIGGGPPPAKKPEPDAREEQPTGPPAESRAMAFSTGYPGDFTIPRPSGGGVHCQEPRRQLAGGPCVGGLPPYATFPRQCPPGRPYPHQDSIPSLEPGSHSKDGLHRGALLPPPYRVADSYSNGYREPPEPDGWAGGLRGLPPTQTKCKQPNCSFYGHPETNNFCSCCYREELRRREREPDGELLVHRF", "how_it_was_run": "as §1"}, "PRPF8": {"target": "PRPF8 (UniProt Q6P2Q9)", "how_it_was_run": "as §1"}, "PSMD7": {"target": "T3, PSMD7 (UniProt P51665)", "T3 sequence (whole entry)": "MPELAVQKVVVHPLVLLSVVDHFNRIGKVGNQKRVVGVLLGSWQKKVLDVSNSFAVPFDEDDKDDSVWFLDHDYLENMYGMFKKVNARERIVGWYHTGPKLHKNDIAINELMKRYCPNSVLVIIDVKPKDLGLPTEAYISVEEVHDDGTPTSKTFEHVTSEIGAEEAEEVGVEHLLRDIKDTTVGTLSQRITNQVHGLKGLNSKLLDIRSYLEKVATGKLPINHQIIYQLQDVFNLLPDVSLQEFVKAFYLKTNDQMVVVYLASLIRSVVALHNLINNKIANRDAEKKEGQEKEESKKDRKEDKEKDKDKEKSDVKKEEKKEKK", "how_it_was_run": "as §1"}, "UCHL1": {"target": "UCHL1 (UniProt P09936)", "sequence (P09936 whole entry, looked up)": "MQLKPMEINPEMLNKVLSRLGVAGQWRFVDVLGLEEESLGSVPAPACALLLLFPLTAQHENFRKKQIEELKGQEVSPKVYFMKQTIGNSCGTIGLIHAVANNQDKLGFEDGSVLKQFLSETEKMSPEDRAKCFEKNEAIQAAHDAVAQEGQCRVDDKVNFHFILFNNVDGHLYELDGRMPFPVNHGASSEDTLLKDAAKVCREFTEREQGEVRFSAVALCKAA", "how_it_was_run": "as §1"}, "UCHL3": {"target": "T4, UCHL3 (UniProt P15374)", "T4 sequence (whole entry)": "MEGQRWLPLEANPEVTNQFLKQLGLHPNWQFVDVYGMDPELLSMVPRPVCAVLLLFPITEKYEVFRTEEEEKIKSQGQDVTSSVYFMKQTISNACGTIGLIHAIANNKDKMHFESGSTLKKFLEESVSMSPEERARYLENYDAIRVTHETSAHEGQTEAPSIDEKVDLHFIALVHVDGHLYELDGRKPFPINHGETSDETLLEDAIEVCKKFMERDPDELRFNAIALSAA", "how_it_was_run": "as §1"}, "UCHL5": {"target": "T5, UCHL5 (UniProt Q9Y5K5)", "T5 sequence (whole entry)": "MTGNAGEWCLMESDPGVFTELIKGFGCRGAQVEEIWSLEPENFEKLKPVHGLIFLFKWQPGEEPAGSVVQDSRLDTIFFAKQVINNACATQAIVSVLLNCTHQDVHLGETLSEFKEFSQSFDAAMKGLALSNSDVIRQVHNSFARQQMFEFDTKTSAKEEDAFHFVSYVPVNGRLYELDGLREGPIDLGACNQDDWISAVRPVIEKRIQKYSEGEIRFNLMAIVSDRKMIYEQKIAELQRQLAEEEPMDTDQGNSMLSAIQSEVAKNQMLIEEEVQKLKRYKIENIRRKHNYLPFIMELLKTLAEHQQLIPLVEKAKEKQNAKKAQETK", "how_it_was_run": "as §1"}, "USP10": {"target": "USP10 (UniProt Q14694)", "sequence (Q14694 whole entry)": "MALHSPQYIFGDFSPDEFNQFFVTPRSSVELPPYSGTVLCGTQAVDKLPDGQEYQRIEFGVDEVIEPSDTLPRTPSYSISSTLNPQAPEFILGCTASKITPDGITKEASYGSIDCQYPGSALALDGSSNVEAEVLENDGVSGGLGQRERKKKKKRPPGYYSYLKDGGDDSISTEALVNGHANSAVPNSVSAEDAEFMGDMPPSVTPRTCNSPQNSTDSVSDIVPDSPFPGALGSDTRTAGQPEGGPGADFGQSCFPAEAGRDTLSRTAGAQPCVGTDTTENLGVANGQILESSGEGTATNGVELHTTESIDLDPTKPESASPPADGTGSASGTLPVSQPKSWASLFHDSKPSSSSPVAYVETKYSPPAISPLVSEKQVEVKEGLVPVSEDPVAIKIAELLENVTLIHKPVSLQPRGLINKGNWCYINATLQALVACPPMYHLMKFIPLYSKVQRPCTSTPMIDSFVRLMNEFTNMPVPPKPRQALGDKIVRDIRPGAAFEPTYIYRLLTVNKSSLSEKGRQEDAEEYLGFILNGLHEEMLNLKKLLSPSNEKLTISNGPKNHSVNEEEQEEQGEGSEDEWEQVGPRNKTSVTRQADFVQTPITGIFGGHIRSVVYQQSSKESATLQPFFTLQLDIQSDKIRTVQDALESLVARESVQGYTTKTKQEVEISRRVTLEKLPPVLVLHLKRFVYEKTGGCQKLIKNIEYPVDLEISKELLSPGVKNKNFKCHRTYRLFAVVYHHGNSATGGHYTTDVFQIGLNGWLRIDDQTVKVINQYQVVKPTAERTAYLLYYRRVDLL", "how_it_was_run": "as §1"}, "USP15": {"target": "T6, USP15 (UniProt Q9Y4E8)", "T6 sequence (whole entry)": "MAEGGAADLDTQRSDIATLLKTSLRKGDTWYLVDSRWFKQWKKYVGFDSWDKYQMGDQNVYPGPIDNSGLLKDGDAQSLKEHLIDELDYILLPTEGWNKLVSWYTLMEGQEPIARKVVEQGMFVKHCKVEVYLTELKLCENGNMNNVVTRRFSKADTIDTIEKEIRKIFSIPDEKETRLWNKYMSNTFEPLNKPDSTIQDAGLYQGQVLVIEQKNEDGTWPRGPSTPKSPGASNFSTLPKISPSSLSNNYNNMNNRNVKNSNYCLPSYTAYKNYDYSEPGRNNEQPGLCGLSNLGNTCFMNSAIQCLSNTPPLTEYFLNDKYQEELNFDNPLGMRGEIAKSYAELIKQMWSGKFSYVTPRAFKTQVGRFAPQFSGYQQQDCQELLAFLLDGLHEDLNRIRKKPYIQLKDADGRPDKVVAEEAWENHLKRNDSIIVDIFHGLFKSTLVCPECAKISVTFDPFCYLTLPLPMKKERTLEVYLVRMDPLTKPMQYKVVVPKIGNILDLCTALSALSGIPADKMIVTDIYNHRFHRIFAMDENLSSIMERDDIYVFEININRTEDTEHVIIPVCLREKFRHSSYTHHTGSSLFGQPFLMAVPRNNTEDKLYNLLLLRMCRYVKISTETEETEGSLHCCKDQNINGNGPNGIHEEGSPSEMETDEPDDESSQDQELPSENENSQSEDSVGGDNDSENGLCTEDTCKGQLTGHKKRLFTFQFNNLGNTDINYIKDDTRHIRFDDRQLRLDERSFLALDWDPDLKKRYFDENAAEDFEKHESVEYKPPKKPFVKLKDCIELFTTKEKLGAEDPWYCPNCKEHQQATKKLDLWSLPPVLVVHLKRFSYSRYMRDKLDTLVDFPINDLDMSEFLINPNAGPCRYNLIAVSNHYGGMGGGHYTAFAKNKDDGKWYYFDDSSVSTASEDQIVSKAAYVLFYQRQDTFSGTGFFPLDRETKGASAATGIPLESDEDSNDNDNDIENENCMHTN", "how_it_was_run": "as §1"}, "USP16": {"target": "USP16 (UniProt Q9Y5T5)", "sequence (Q9Y5T5 whole entry, looked up)": "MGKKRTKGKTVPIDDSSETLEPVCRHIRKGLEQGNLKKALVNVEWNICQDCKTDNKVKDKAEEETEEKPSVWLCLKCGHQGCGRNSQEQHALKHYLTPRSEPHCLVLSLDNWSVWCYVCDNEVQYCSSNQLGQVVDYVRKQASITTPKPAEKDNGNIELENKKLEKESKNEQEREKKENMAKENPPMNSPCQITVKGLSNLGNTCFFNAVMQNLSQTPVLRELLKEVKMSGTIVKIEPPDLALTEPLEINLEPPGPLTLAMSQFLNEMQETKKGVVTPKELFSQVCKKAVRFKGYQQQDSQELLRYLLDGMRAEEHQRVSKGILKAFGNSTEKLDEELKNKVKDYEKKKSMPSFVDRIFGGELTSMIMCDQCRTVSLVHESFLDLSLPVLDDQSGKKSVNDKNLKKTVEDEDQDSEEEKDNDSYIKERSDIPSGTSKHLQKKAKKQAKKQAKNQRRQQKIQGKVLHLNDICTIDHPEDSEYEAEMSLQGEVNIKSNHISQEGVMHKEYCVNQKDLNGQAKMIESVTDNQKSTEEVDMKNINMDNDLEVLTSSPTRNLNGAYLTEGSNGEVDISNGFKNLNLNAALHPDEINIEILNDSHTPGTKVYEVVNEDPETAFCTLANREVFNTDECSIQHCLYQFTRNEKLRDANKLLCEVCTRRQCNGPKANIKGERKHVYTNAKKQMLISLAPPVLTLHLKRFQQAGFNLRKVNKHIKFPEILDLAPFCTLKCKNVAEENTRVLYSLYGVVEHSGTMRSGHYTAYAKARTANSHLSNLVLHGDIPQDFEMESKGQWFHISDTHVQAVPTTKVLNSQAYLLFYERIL", "how_it_was_run": "as §1"}}, "note": "A number with no mark means an inactive call."}
{"molecule": "CC(C)n1nccc1NC(=O)CCl", "values": [{"measurement": "log2 ratio of Biotin-Ahx-Ub-VS probe labelling", "setting": "OTUD6B", "result": -0.189}, {"measurement": "log2 ratio of Biotin-Ahx-Ub-VS probe labelling", "setting": "OTUD7B", "result": "-2.07 (active)"}, {"measurement": "log2 ratio of Biotin-Ahx-Ub-VS probe labelling", "setting": "PRPF8", "result": -0.0737}, {"measurement": "log2 ratio of Biotin-Ahx-Ub-VS probe labelling", "setting": "PSMD7", "result": -0.278}, {"measurement": "log2 ratio of Biotin-Ahx-Ub-VS probe labelling", "setting": "UCHL1", "result": "-1.45 (active)"}, {"measurement": "log2 ratio of Biotin-Ahx-Ub-VS probe labelling", "setting": "UCHL3", "result": 0.181}, {"measurement": "log2 ratio of Biotin-Ahx-Ub-VS probe labelling", "setting": "UCHL5", "result": -0.327}, {"measurement": "log2 ratio of Biotin-Ahx-Ub-VS probe labelling", "setting": "USP10", "result": 0.0851}, {"measurement": "log2 ratio of Biotin-Ahx-Ub-VS probe labelling", "setting": "USP15", "result": -0.314}, {"measurement": "log2 ratio of Biotin-Ahx-Ub-VS probe labelling", "setting": "USP16", "result": -0.153}]}
